Measurements published in PubChem BioAssay (NCI).
About 79,000 compounds went through this panel and 15% of them were active in at least one assay; those are over-represented in the sample as a whole. No stated cut-off is given here; in the data, active means growth inhibition above about 70%; inactive means the rest.

Assays:
[1] = NCI Yeast Anticancer Drug Screen. Data for the rad50 strain (AID 155);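 further: 0% = growth of vehicle-only cultures of the same strain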; conditions: S. cerevisiae rad50 strain growth inhibition; at 50.0 µM; stronger effect = higher value
Procedure, shortened: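 Yeast carrying a defined DNA repair defect were exposed to test compounds, and growth was compared with vehicle-treated controls to give percent inhibition.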

[2] = NCI Yeast Anticancer Drug Screen. Data for the mec2-1 strain (AID 157); conditions: S. cerevisiae mec2-1 strain, at 50.0 µM, stronger effect = higher value
Procedure, shortened: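 Compounds were applied to mec2-1 yeast cells. Their growth was then compared with that of vehicle-treated cultures to give growth inhibition.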

[3] = NCI Yeast Anticancer Drug Screen. Data for the sgs1 mgt1 strain (AID 161);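 further: 0% = growth of cultures given vehicle only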; conditions: S. cerevisiae sgs1 mgt1 strain, at 50.0 µM, stronger effect = higher value
Procedure, shortened: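 Compounds are added to genetically altered yeast, and growth is compared with cultures given vehicle alone to give percent inhibition.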

[4] = NCI Yeast Anticancer Drug Screen. Data for the cln2 rad14 strain (AID 165);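 further: 0% = growth equal to vehicle treated cultures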; conditions: S. cerevisiae cln2 rad14 strain, at 50.0 µM, stronger effect = higher value
Procedure, shortened: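 Strain: cln2 rad14 yeast, altered in cell cycle control and DNA damage repair. Read-out: growth inhibition vs vehicle.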

[5] = NCI Yeast Anticancer Drug Screen. Data for the bub3 strain (AID 167); conditions: S. cerevisiae bub3 mutant strain, at 50.0 µM, stronger effect = higher value
Procedure, shortened: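 Compounds were applied to a genetically altered yeast strain carrying a cell-cycle control defect. Growth inhibition was scored against vehicle-treated controls.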

[6] = NCI Yeast Anticancer Drug Screen. Data for the mlh1 rad18 strain (AID 175); conditions: S. cerevisiae mlh1 rad18 strain growth inhibition; at 50.0 µM; stronger effect = higher value
Procedure, shortened: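 A repair-deficient yeast strain is exposed to test compound, and growth is scored relative to vehicle-treated controls.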

Measured: growth inhibition

COc1nc(N)nc2c1ncn2C1OC(CO)CC1O (stereo not drawn)
inactive: [1] 13.4% | [2] -3.2% | [3] -3.5% | [4] 10.9% | [5] 0.55% | [6] 25.8%

Cc1ccc(/C=C2\SC(=S)N(c3ccc(F)cc3)C2=O)o1
inactive: [1] 14.7% | [2] 10.9% | [3] 28.4% | [4] 17.4% | [5] 15.8% | [6] 23.9%

CCOc1ccc(I)cc1
inactive: [1] 10.9% | [2] 11.8% | [3] -17.5% | [4] 36.8% | [5] -0.75% | [6] -11.7%

O=C(/C(=N/O)c1ccccc1)c1ccccc1
inactive: [1] 7.4% | [2] -21.6% | [3] 1.35% | [4] -25.5% | [5] 4.85% | [6] 12.2%

CCOC(=O)C1OC1c1ccccc1 (stereo not drawn)
inactive: [1] 24.5% | [2] -6.45% | [3] -2.3% | [4] -4.5% | [5] -3.9% | [6] 22.9%

N#C/C(=C\c1cc(O)c(O)c(O)c1)C(N)=O
inactive: [1] 29.8% | [2] -14.8% | [3] 24.6% | [4] 2.6% | [5] 25.7% | [6] 35.5%

COc1cccc(/C=N/NC(=S)NC2CC3CCC2C3)c1O (stereo not drawn)
inactive: [1] -21.6% | [2] -33.1% | [3] -3.4% | [4] -9.9% | [5] -13.9% | [6] -3.5%

COc1ccc(/C(C#N)=C2C=C/C(=N/O)c3ccccc3\2)cc1
inactive: [1] -5.15% | [2] 14.6% | [3] 8.75% | [4] -22.2% | [5] 9.25% | [6] 19.9%

O=[N+]([O-])c1ccc(Cl)c(S(=O)(=O)O)c1
inactive: [1] 36.4% | [2] 21.3% | [3] 21.2% | [4] -18.9% | [5] 10.8% | [6] 35.5%

CC(=O)NCc1cc(C)c(C)cc1C
inactive: [1] 12.5% | [2] -20.1% | [3] 1.25% | [4] 9.15% | [5] 5.3% | [6] 8.5%

O=[N+]([O-])c1ccc(O)c(S(=O)(=O)O)c1
inactive: [1] 8.55% | [2] -20.6% | [3] 7.65% | [4] 15.7% | [5] -0.45% | [6] 4.1%

CCCCCCCCCCCCCCCCC1CC(=O)OC1=O (stereo not drawn)
inactive: [1] -4.35% | [2] -12.2% | [3] 5.9% | [4] 4.3% | [5] -11.3% | [6] 4.55%

COc1ccc(C(C)C=O)cc1 (stereo not drawn)
inactive: [1] 5.55% | [2] -14.8% | [3] -30.3% | [4] -51.5% | [5] -27.9% | [6] 2.3%

O=C(O)COCC(=O)O
inactive: [1] 34.1% | [2] -15.2% | [3] -11.4% | [4] -53.2% | [5] 5.85% | [6] 4.75%

CCN(CC)CCCC(C)Nc1ccnc(/C=C/c2ccc(Cl)cc2)c1 (stereo not drawn)
inactive: [1] 2.75% | [2] -1.2% | [3] -16.1% | [4] -2.55% | [5] -39.5% | [6] -19%

Nc1ccccc1SC(CC(=O)c1ccccc1)c1c(Cl)cccc1Cl (stereo not drawn)
inactive: [1] -11.5% | [2] -9.65% | [3] 2.1% | [4] 1.75% | [5] 2.85% | [6] 16.7%

CC1(C)N=C(N)N=C(N)N1c1ccc(Cl)cc1
inactive: [1] 19.7% | [2] 3.35% | [3] 0.4% | [4] -20.2% | [5] 3.85% | [6] 35.7%

CCOC(=O)C1=C(C)NC(=O)NC1c1cccs1 (stereo not drawn)
inactive: [1] -11.2% | [2] -26.9% | [3] -14.4% | [4] 5.5% | [5] -14.2% | [6] -20.1%

CN(C)c1ccc2nc3ccc(=N)cc-3sc2c1
inactive: [1] 4.55% | [2] -19.1% | [3] 18.6% | [4] 7.45% | [5] -15.2% | [6] 22.4%

OC1CCCc2ccccc21 (stereo not drawn)
inactive: [1] 17.6% | [2] 17.4% | [3] 13.6% | [4] -17.9% | [5] 0.85% | [6] 20.2%

CCC/C=C(/C(C)=O)C(=O)OCC
inactive: [1] 18.9% | [2] -4.6% | [3] -7% | [4] 0.2% | [5] -19.8% | [6] -6.75%

Nc1nc(OCc2ccccc2)c2[nH]cnc2n1
inactive: [1] -15.3% | [2] -0.15% | [3] -48.1% | [4] -29.2% | [5] -30.9% | [6] -42.5%

CCOC(=O)Nc1cc2c(c(N)n1)N=C(c1ccccc1)CO2
inactive: [1] 37.5% | [2] 27.7% | [3] 34% | [4] 16.5% | [5] 14.8% | [6] -21.9%

Cc1c(O)cccc1O
inactive: [1] -5.55% | [2] -17.4% | [3] 7.8% | [4] 7.1% | [5] -8.2% | [6] -8.3%

CCOc1ccccc1/C=N/Nc1nc2ccccc2o1
inactive: [1] 30.6% | [2] 0.4% | [3] -2.8% | [4] -23.8% | [5] 6.85% | [6] 33.6%

CCCNc1ccc(C2=NCCCN2)cc1
inactive: [1] 0.55% | [2] -19.1% | [3] -3.9% | [4] 7.25% | [5] 17.5% | [6] -1.5%

NC(C(=O)O)C(O)c1ccco1 (stereo not drawn)
inactive: [1] 6.6% | [2] -0.1% | [3] 3.95% | [4] 13.8% | [5] 3.75% | [6] 6.75%

OCc1cccc2ccccc12
inactive: [1] 27.6% | [2] 25.9% | [3] 13.9% | [4] -27.4% | [5] 3.6% | [6] 24.5%

CC(=O)OCC1=CC2OC(=O)C3=COC(OC4OC(CO)C(O)C(O)C4O)C1C32 (stereo not drawn)
inactive: [1] 11.6% | [2] -3.55% | [3] 10.3% | [4] 13.4% | [5] 16.6% | [6] -51.6%

O=C(Nc1cccc(NC(=O)Nc2cc(C(F)(F)F)ccc2Cl)c1)Nc1cc(C(F)(F)F)ccc1Cl
inactive: [1] 18.8% | [2] -15.8% | [3] 9.55% | [4] 19.4% | [5] 14.9% | [6] 11.7%

COc1cc2nn(-c3ccccc3N)nc2cc1OC
inactive: [1] 19.4% | [2] 36.6% | [3] 48.2% | [4] 14.7% | [5] 52.2% | [6] 29.9%

CCCCC/C=N/Nc1nc(C)cc(=O)[nH]1
inactive: [1] 4.85% | [2] -5.6% | [3] -8.95% | [4] 15.7% | [5] -2.9% | [6] 4.4%

Clc1ccc(-c2n[nH]c3c2Cc2ccccc2-3)cc1Cl
inactive: [1] -5.1% | [2] -10.8% | [3] 16.4% | [4] 16.4% | [5] 11.8% | [6] 7.45%

Cc1nc2ccccc2c2nnc(SCC(=O)N(Cc3ccccc3)c3ccccc3)n12
inactive: [1] 6.9% | [2] 6.6% | [3] -28.1% | [4] 8.25% | [5] -3.9% | [6] 2.25%

CCO/C=C1\SC(=S)N(c2cccc(C)c2)C1=O
inactive: [1] 11.1% | [2] 13.7% | [3] 1.25% | [4] 13.2% | [5] 14.9% | [6] 16.9%

CNC(=S)NC(C)(C)C
inactive: [1] -14% | [2] -17.3% | [3] -20.6% | [4] -29.2% | [5] -18.8% | [6] -20%

Cc1nc2ccccc2c(C(=O)O)c1O
inactive: [1] 9.45% | [2] -10.2% | [3] 1.5% | [4] 6.65% | [5] 11.1% | [6] 19.9%

Cc1cccc([N+](=O)[O-])c1Cl
inactive: [1] -39.2% | [2] -72.5% | [3] -36.5% | [4] 10.6% | [5] -30.8% | [6] -17.6%

CCOC(=O)c1cc(/C=C/c2ccc(Cl)cc2Cl)on1
inactive: [1] -31.4% | [2] -52.7% | [3] -43% | [4] -41.1% | [5] -36.1% | [6] -45.5%

CCC(C)(C)C1CCC(O)CC1 (stereo not drawn)
inactive: [1] 10.2% | [2] 6.6% | [3] 12.7% | [4] -53.5% | [5] -5.15% | [6] 1.5%

O=S(=O)(O)CC(O)CN1CCN(CCO)CC1 (stereo not drawn)
inactive: [1] -18.9% | [2] -35.8% | [3] -36.8% | [4] 5.45% | [5] -23.9% | [6] -6.3%

O=C(O)c1cccc([N+](=O)[O-])c1
inactive: [1] -28% | [2] -8% | [3] -21.8% | [4] -27.1% | [5] -23.1% | [6] -27.4%

O=[N+]([O-])c1ccc(S(=O)(=O)NN=C2CCCCC2)cc1
inactive: [1] 19.9% | [2] 13.2% | [3] 8.1% | [4] -31% | [5] 8.85% | [6] 37.8%
